Assay results published in the supplement of paper PMC8975748.
Where a name gives a salt, the structure may show the parent alone. ± gives the standard deviation of the averaged measurements.

Columns and labels:
[1] = system: Saccharomyces cerevisiae BY4741 SeMeCo community; experiment: mean cell size (pixel area) (pixels); higher = larger cells; settings: 10 µM; 24 h; SM minimal medium
Summary of the method: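 The test system was a fluorescent Saccharomyces cerevisiae BY4741 community with four plasmids, each restoring one auxotrophy and carrying a fluorescent marker. Cells were grown for 24 h in SM medium with drug at a final 10 µM in 384-well plates, then fixed with paraformaldehyde and imaged by automated confocal microscopy for Harmony analysis of mean cell pixel area per well. Values represent the average of 3 replicates. Same SeMeCo high-content imaging drug screen: Selleck FDA-approved drugs at 10 µM, 24 h in SM medium, 384-well plates, 3 replicates.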

[2] = system: Saccharomyces cerevisiae BY4741 SeMeCo community; experiment: z-score of prototroph abundance vs DMSO median; higher = larger share of this subpopulation than in DMSO controls; settings: 10 µM; 24 h; SM minimal medium; subpopulation (auxotrophy): Prototroph
Summary of the method: (§1)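 A community of Saccharomyces cerevisiae BY4741 was built from four plasmids that each restored one auxotrophy and encoded a distinct fluorescent protein. Pre-grown overnight to OD600 1.0 and diluted to 0.3, it was dispensed at 70 µl into 384-well plates acoustically predosed with library drugs for a final 10 µM, and grown 24 h in minimal SM medium. Cells were then paraformaldehyde-fixed and imaged by automated confocal microscopy. Thresholds and autofluorescence correction came from single-auxotroph fluorescent strains, and each subpopulation's abundance was scored as a z-score relative to the vehicle-well median.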

[3] = system: Saccharomyces cerevisiae BY4741 SeMeCo community; experiment: z-score of subpopulation abundance vs DMSO median, subpopulation auxotrophic for M; higher = larger share of this subpopulation than in DMSO controls; settings: 10 µM; 24 h; SM minimal medium; subpopulation (auxotrophy): M
Summary of the method: as §1

[4] = system: Saccharomyces cerevisiae BY4741 SeMeCo community; experiment: z-score of subpopulation abundance vs DMSO median, subpopulation auxotrophic for L; higher = larger share of this subpopulation than in DMSO controls; settings: 10 µM; 24 h; SM minimal medium; subpopulation (auxotrophy): L
Summary of the method: as §1

[5] = system: Saccharomyces cerevisiae BY4741 SeMeCo community; experiment: z-score of subpopulation abundance vs DMSO median, subpopulation auxotrophic for U; higher = larger share of this subpopulation than in DMSO controls; settings: 10 µM; 24 h; SM minimal medium; subpopulation (auxotrophy): U
Summary of the method: as §1

[6] = system: Saccharomyces cerevisiae BY4741 SeMeCo community; experiment: z-score of subpopulation abundance vs DMSO median, subpopulation auxotrophic for H; higher = larger share of this subpopulation than in DMSO controls; settings: 10 µM; 24 h; SM minimal medium; subpopulation (auxotrophy): H
Summary of the method: as §1

[7] = system: Saccharomyces cerevisiae BY4741 SeMeCo community; experiment: z-score of subpopulation abundance vs DMSO median, subpopulation auxotrophic for LU; higher = larger share of this subpopulation than in DMSO controls; settings: 10 µM; 24 h; SM minimal medium; subpopulation (auxotrophy): LU
Summary of the method: as §1

[8] = system: Saccharomyces cerevisiae BY4741 SeMeCo community; experiment: z-score of subpopulation abundance vs DMSO median, subpopulation auxotrophic for LM; higher = larger share of this subpopulation than in DMSO controls; settings: 10 µM; 24 h; SM minimal medium; subpopulation (auxotrophy): LM
Summary of the method: as §1

[9] = system: Saccharomyces cerevisiae BY4741 SeMeCo community; experiment: z-score of subpopulation abundance vs DMSO median, subpopulation auxotrophic for HM; higher = larger share of this subpopulation than in DMSO controls; settings: 10 µM; 24 h; SM minimal medium; subpopulation (auxotrophy): HM
Summary of the method: as §1

[10] = system: Saccharomyces cerevisiae BY4741 SeMeCo community; experiment: z-score of subpopulation abundance vs DMSO median, subpopulation auxotrophic for HU; higher = larger share of this subpopulation than in DMSO controls; settings: 10 µM; 24 h; SM minimal medium; subpopulation (auxotrophy): HU
Summary of the method: as §1

[11] = system: Saccharomyces cerevisiae BY4741 SeMeCo community; experiment: z-score of subpopulation abundance vs DMSO median, subpopulation auxotrophic for UM; higher = larger share of this subpopulation than in DMSO controls; settings: 10 µM; 24 h; SM minimal medium; subpopulation (auxotrophy): UM
Summary of the method: as §1

[12] = system: Saccharomyces cerevisiae BY4741 SeMeCo community; experiment: z-score of subpopulation abundance vs DMSO median, subpopulation auxotrophic for HL; higher = larger share of this subpopulation than in DMSO controls; settings: 10 µM; 24 h; SM minimal medium; subpopulation (auxotrophy): HL
Summary of the method: as §1

[13] = system: Saccharomyces cerevisiae BY4741 SeMeCo community; experiment: z-score of subpopulation abundance vs DMSO median, subpopulation auxotrophic for HLM; higher = larger share of this subpopulation than in DMSO controls; settings: 10 µM; 24 h; SM minimal medium; subpopulation (auxotrophy): HLM
Summary of the method: as §1

[14] = system: Saccharomyces cerevisiae BY4741 SeMeCo community; experiment: z-score of subpopulation abundance vs DMSO median, subpopulation auxotrophic for HUM; higher = larger share of this subpopulation than in DMSO controls; settings: 10 µM; 24 h; SM minimal medium; subpopulation (auxotrophy): HUM
Summary of the method: as §1

[15] = system: Saccharomyces cerevisiae BY4741 SeMeCo community; experiment: z-score of subpopulation abundance vs DMSO median, subpopulation auxotrophic for LUM; higher = larger share of this subpopulation than in DMSO controls; settings: 10 µM; 24 h; SM minimal medium; subpopulation (auxotrophy): LUM
Summary of the method: as §1

[16] = system: Saccharomyces cerevisiae BY4741 SeMeCo community; experiment: z-score of subpopulation abundance vs DMSO median, subpopulation auxotrophic for HLUM; higher = larger share of this subpopulation than in DMSO controls; settings: 10 µM; 24 h; SM minimal medium; subpopulation (auxotrophy): HLUM
Summary of the method: as §1

## CCN(CC)CCOCCOC(=O)C1(c2ccccc2)CCCC1 [Pentoxyverine Citrate]
[1]
  mean cell size: 12.5 ± 0.13
[2]
  z-score of prototroph abundance: 0.37
[3]
  z-score of subpopulation abundance: -0.67
[4]
  z-score of subpopulation abundance: -0.03
[5]
  z-score of subpopulation abundance: 0.17
[6]
  z-score of subpopulation abundance: -0.71
[7]
  z-score of subpopulation abundance: 0.06
[8]
  z-score of subpopulation abundance: -0.24
[9]
  z-score of subpopulation abundance: -0.96
[10]
  z-score of subpopulation abundance: -0.94
[11]
  z-score of subpopulation abundance: -0.39
[12]
  z-score of subpopulation abundance: -0.72
[13]
  z-score of subpopulation abundance: -0.05
[14]
  z-score of subpopulation abundance: -1.14
[15]
  z-score of subpopulation abundance: -0.26
[16]
  z-score of subpopulation abundance: -0.26

## CC[C@H](C)C[C@H](C)CCCCCCCCC(=O)N[C@H]1C[C@@H](O)[C@@H](NCCN)NC(=O)[C@@H]2[C@@H](O)CCN2C(=O)[C@H]([C@H](O)CCN)NC(=O)[C@H]([C@H](O)[C@@H](O)c2ccc(O)cc2)NC(=O)[C@@H]2C[C@@H](O)CN2C(=O)[C@H]([C@@H](C)O)NC1=O [Caspofungin Acetate]
[1]
  mean cell size: 12.17 ± 0.068
[2]
  z-score of prototroph abundance: -12.2
[3]
  z-score of subpopulation abundance: -8.37
[4]
  z-score of subpopulation abundance: 5.93
[5]
  z-score of subpopulation abundance: -3.79
[6]
  z-score of subpopulation abundance: 31.6
[7]
  z-score of subpopulation abundance: -0.13
[8]
  z-score of subpopulation abundance: 1.23
[9]
  z-score of subpopulation abundance: -0.2
[10]
  z-score of subpopulation abundance: 8.05
[11]
  z-score of subpopulation abundance: -2.51
[12]
  z-score of subpopulation abundance: 51.3
[13]
  z-score of subpopulation abundance: 45.5
[14]
  z-score of subpopulation abundance: 10.8
[15]
  z-score of subpopulation abundance: 5.81
[16]
  z-score of subpopulation abundance: 127

## CCC[C@@H]1C[C@@H](C(=O)N[C@@H]([C@H]2O[C@H](SC)[C@H](O)[C@@H](O)[C@H]2O)[C@@H](C)O)N(C)C1 [Lincomycin Hydrochloride Monohydrate]
[1]
  mean cell size: 12.3 ± 0.19
[3]
  z-score of subpopulation abundance: 0.19
[4]
  z-score of subpopulation abundance: -0.22
[5]
  z-score of subpopulation abundance: 0.86
[6]
  z-score of subpopulation abundance: -0.54
[7]
  z-score of subpopulation abundance: 0.94
[8]
  z-score of subpopulation abundance: -0.56
[9]
  z-score of subpopulation abundance: -0.07
[10]
  z-score of subpopulation abundance: 0.41
[11]
  z-score of subpopulation abundance: 0.42
[12]
  z-score of subpopulation abundance: -0.46
[13]
  z-score of subpopulation abundance: -0.3
[14]
  z-score of subpopulation abundance: -0.11
[15]
  z-score of subpopulation abundance: 0.4
[16]
  z-score of subpopulation abundance: 0.63

## Cc1nc(C)c(Cl)c(O)c1Cl [Clopidol]
[1]
  mean cell size: 12.22 ± 0.083
[2]
  z-score of prototroph abundance: 0.11
[3]
  z-score of subpopulation abundance: -0.51
[4]
  z-score of subpopulation abundance: 0.46
[5]
  z-score of subpopulation abundance: -0.09
[6]
  z-score of subpopulation abundance: 0.6
[7]
  z-score of subpopulation abundance: 0.07
[8]
  z-score of subpopulation abundance: -0.19
[9]
  z-score of subpopulation abundance: -0.62
[10]
  z-score of subpopulation abundance: -0.28
[11]
  z-score of subpopulation abundance: -0.13
[12]
  z-score of subpopulation abundance: 0.28
[13]
  z-score of subpopulation abundance: 0.14
[14]
  z-score of subpopulation abundance: -0.08
[15]
  z-score of subpopulation abundance: -0.04
[16]
  z-score of subpopulation abundance: -0.36

## CS(=O)(=O)c1ccc([C@@H](O)[C@@H](CF)NC(=O)C(Cl)Cl)cc1 [Florfenicol]
[1]
  mean cell size: 12.4 ± 0.26
[2]
  z-score of prototroph abundance: 0.5
[3]
  z-score of subpopulation abundance: -1.1
[4]
  z-score of subpopulation abundance: -0.16
[5]
  z-score of subpopulation abundance: 0.29
[6]
  z-score of subpopulation abundance: -0.98
[7]
  z-score of subpopulation abundance: -0.09
[8]
  z-score of subpopulation abundance: -0.75
[9]
  z-score of subpopulation abundance: -1.52
[10]
  z-score of subpopulation abundance: 0
[12]
  z-score of subpopulation abundance: -0.56
[13]
  z-score of subpopulation abundance: -0.4
[14]
  z-score of subpopulation abundance: -0.98
[15]
  z-score of subpopulation abundance: -0.3
[16]
  z-score of subpopulation abundance: -0.14

## CNCCCN1c2ccccc2CCc2ccccc21 [Desipramine Hydrochloride]
[1]
  mean cell size: 12.2 ± 0.14
[2]
  z-score of prototroph abundance: -0.16
[3]
  z-score of subpopulation abundance: 1.14
[4]
  z-score of subpopulation abundance: 0.26
[5]
  z-score of subpopulation abundance: -0.08
[6]
  z-score of subpopulation abundance: 0.31
[7]
  z-score of subpopulation abundance: -0.28
[8]
  z-score of subpopulation abundance: 0.26
[9]
  z-score of subpopulation abundance: 0.82
[10]
  z-score of subpopulation abundance: -0.04
[11]
  z-score of subpopulation abundance: -0.43
[12]
  z-score of subpopulation abundance: 0.02
[13]
  z-score of subpopulation abundance: -0.1
[14]
  z-score of subpopulation abundance: 0.16
[15]
  z-score of subpopulation abundance: -0.63
[16]
  z-score of subpopulation abundance: -0.78
